From PubChem BioAssay (NCI)
The panel holds about 83,000 compounds, 20% with a hit somewhere; the sample as a whole holds those more often.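 Single-concentration screen, 48 h exposure, 96-well plates. Endpoint: percent growth. Below 10 = active.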 Unmarked numbers belong to inactive results. Activity calls are given as the source filed them.

Each compound was assayed on SK-MEL-2 melanoma (assay: NCI-60 one-dose screen, 48 h (100 = growth as untreated, 0 = no growth, -100 = all killed)). Settings: 10 µM unless noted.
Description: Growth inhibition of the SK-MEL-2 human tumor cell line is measured as a screen for anti-cancer activity. Cells are grown in 96 well plates and exposed to the test compound for 48 hours. Compounds are tested at a single concentration, which is 10^-5 M for most compounds. The reported endpoint is percent growth (GI% or GIPRCNT), where numbers from 0 - 100% represent growth inhibition, and numbers from -100% - 0 represent cell death. For example, a value of 40 represents 60% growth inhibition. A value of 0 means no net growth occurred over the course of the experiment. A value of -40 indicates 40% of cells at the beginning of the experiment died by the end of the experiment. A value of -100 means all cells are dead at the end of the experiment.
NCI-60 Human Tumor Cell Lines Screen was performed using the standard one-dose NCI protocol, which is described in more detail at https://dtp.cancer.gov/discovery_development/nci-60/default.htm.
Compounds with GIPRCNT values below 10 were considered active. Activity score was based on GIPRCNT using the following formula: […]
Score is 0 for GIPRCNT values of 100 or above, 50 for GIPRCNT values of 0, and 100 for GIPRCNT values of -100.

Compound	growth
Cc1nc(Nc2cccc(NC(=O)Nc3ccc(Cl)cc3)c2)c2ccccc2n1	107%
CNC(=O)c1c(NC(=O)c2ccc(C(C)(C)C)cc2)sc2c1CCC(=O)C2	-2.66% (active)
CCOC(=O)c1nnn(C(Cc2ccccc2Cl)C(=O)OCC)c1C (stereo not given)	107%
CCn1c(Sc2nnc(NC(=O)CSC(=S)N3CCCCC3)s2)nc2c1c(=O)n(C)c(=O)n2C	81.2%
COc1ccc(-n2nnc(C(=O)NCCc3c[nH]c4ccc(F)cc34)c2C)cc1	91.6%
CCN(CC)CCCNC(=O)c1ccc(N)cc1O	100%
Clc1ccc(-c2nc(NCCc3ccccc3)nc3c(NCCc4ccccc4)cnn23)cc1	79.6%
O=C1CSC(c2ccccc2)N1c1ccccc1 (stereo not given)	74.4%
COc1ccc(Oc2nc(Nc3ccc(N4CCOCC4)nc3)ncc2NC(=O)c2cc(OC)cc(OC)c2)cc1	47.6%
CCOC(=O)c1c2c(c(C)n1C)-c1nn(Cc3ccc(OC)cc3)cc1CC2	111%
Cc1cc2c(F)c(Oc3ncnc(Nc4ccc(N5C[C@@H](C)N[C@@H](C)C5)cc4)c3C#N)cc(F)c2[nH]1	96.9%
C=CCO[C@H]1CO[C@H]2[C@@H]1OC[C@@H]2Oc1ccc(Nc2ccnc(Nc3ccc(O[C@H]4CO[C@H]5[C@@H]4OC[C@@H]5OCC=C)c(Cl)c3)n2)cc1Cl	104%
Cn1ncc2c(Nc3ccc(Br)cc3)nc(Nc3ccc(Br)cc3)nc21	47.6%
CCCCCCNc1cc(C)nc2ccc(OC)cc12	73.7%
C=C(C)[C@@H]1CC[C@]2(CNCCO)CC[C@]3(C)[C@H](CC[C@@H]4[C@@]5(C)CCC(N)[C@@](C)(CO)[C@@H]5CC[C@]43C)[C@@H]12 (stereo not given in full)	-19% (active)
N#Cc1c(NC(=O)c2ccccc2I)sc2c1CCCC2	26.4%
Nc1nc(N)c(-c2ccc(Cl)cc2)c(/C=C/c2ccc([N+](=O)[O-])cc2)n1	88.7%
COc1ccc2cc(-c3ccc(C(=O)NN)c(C)n3)ccc2c1	102%
C=C(C)[C@@H]1CC[C@]2(CN)CC[C@]3(C)[C@H](CC[C@@H]4[C@@]5(C)CCC(N)[C@@](C)(CO)[C@@H]5CC[C@]43C)[C@@H]12 (stereo not given in full)	-86.4% (active)
COc1ccc(/C(C)=C(\c2ccc(Cl)cc2)c2ccc(OCCCN(C)C)cc2)cc1F	97.2%

Compound	growth
Cc1ccc(-n2nnc(C3=NCCc4c3[nH]c3ccc(Cl)cc43)c2C)cc1	62.6%
COc1ccc(OC)c(Nc2nc3nonc3nc2Nc2cc(OC)ccc2OC)c1	64.5%
O=C(CC12CC3CC(CC(C3)C1)C2)NCCOCCOCCOCCNC(=O)c1cc2c(o1)C(=O)c1ccccc1C2=O	-27.6% (active)
[2H]c1nc(Nc2ncc(F)c(-c3cc(F)c4nc(C)n(C(C)C)c4c3)n2)c([2H])c([2H])c1CN1CCN(C([2H])([2H])C([2H])([2H])[2H])CC1	50.1%
CN1C[C@@H](c2ccc(Cl)cc2)[C@]2(NC(=S)N(c3ccc(F)c(Cl)c3)C2=O)[C@@]12C(=O)NC1C=CC(Cl)=C[C@H]12 (stereo not given in full)	53.3%
COc1cc2c(c(OC)c1OC)C(=O)/C(=C/c1cc(C)c(O)c(C)c1)S2	43.6%
O=c1[nH]c(=O)n(C2CC(O)C(CO)O2)cc1CO (stereo not given)	53.5%
O=C1Nc2ccc(Cl)cc2/C1=N/N=C/c1c[nH]c2ccccc12	66.3%
Cl.[Pt].[c-]1ccccc1-c1ccccn1.c1ccc(P(c2ccccc2)C([PH+](c2ccccc2)c2ccccc2)[PH+](c2ccccc2)c2ccccc2)cc1	-2.53% (active)
NC(N)=N/N=C/CO	107%
CCOC(=O)c1c(C)nc2c(c1N)/C(=C/c1ccc(OC)cc1)C(=O)N2Cc1ccc(F)cc1	-27.5% (active)
CCOC(=O)c1sc(-c2ccc(OS(=O)(=O)c3ccc(C(C)(C)C)cc3)c(C=O)c2)nc1C	72.7%
C(=C\c1nc2ccccc2[nH]1)/c1nc2ccccc2[nH]1	107%
CSc1nc(N)c(CNC(C)c2ccccc2)c(=O)n1C (stereo not given)	98.9%
CC(C)(O)c1cccc(F)c1	124%
CN(CCCCCCCCNc1ccnc2ccccc12)Cc1ccc(-c2ccc(-c3ccc(C#N)cc3)s2)cc1	-63.9% (active)
C[C@@H]1CC[C@@H]2[C@@H]1[C@H](OC(=O)/C=C/c1ccccc1)[C@]1(C3CCCCC3)C[C@@H](NC(=O)CO)[C@@]2(C)O1	95.9%
Cc1cccc(-c2cc(O)c(C(=O)N3CCOCC3)s2)c1	28.5%
Cc1cc(N2CCCCC2)nc(N(CCNc2ccnc3cc(Cl)ccc23)Cc2ccccn2)n1	79.9%
CCN(CC)CCCC(C)NCc1ccccc1 (stereo not given)	80.9%
